# Reference: PubChem BioAssay (NCI)
# About 83,000 compounds went through this panel and 20% of them were active in at least one assay; those are over-represented in the sample as a whole.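 Cell lines were cultured in 96-well plates, exposed to a single compound concentration, and assessed for percent growth 48 hours later.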 A number with no mark means an inactive call. The source made the active and inactive calls. How the source made its calls: active means growth percent below 10; inactive means the rest.
# What was measured:
# Assay in all cases: NCI-60 one-dose screen, 48 h (100 = growth as untreated, 0 = no growth, -100 = all killed)
# Details in all cases: 10 µM unless noted
# [1] = tested on: T-47D breast
# [2] = tested on: BT-549 breast
# [3] = tested on: MDA-MB-435 melanoma
# [4] = tested on: SW-620 colon
# [5] = tested on: MCF7 breast
# [6] = tested on: HCT-116 colon
# [7] = tested on: HCC-2998 colon
# [8] = tested on: KM12 colon
Compound,growth [1],growth [2],growth [3],growth [4],growth [5],growth [6],growth [7],growth [8]
CC(C(C(=O)N1CCCCC1)N1CCCCC1)N1CCCCC1 (configuration not stated),107%,111%,109%,108%,104%,97%,107%,113%
CCCC(C)(C)COC(=O)c1cccc(N)c1,92%,79.9%,111%,104%,91.7%,84.9%,96.9%,106%
O=C1C(Cl)=C(Nc2ccccc2)C(=O)C(Cl)=C1Nc1ccccc1,98.4%,112%,104%,107%,105%,112%,116%,116%
Cc1cn(C2CC(N=[N+]=[N-])C(COP(=O)(O)OP(=O)(O)OP(=O)(O)O)O2)c(=O)[nH]c1=O (configuration not stated),111%,115%,107%,109%,104%,94.1%,97.6%,108%
COc1ccc(-c2ccc(NC(=O)Nc3cccc(C(F)(F)F)c3)c(C)n2)cc1,26.5%,66.4%,69.6%,81%,41.5%,26.9%,81.1%,45.6%
COc1ccc(-c2nn(-c3cccc(Cl)c3)cc2-c2cc(-c3ccc(Br)cc3)[nH]c(=O)c2C#N)cc1,70.8%,66.3%,94.4%,73.5%,65%,79.7%,98.4%,91.8%
O=C(NCCNc1nccc(-c2c(-c3cccc(O)c3)nc3sccn23)n1)c1ccccc1,58.6%,61.4%,24%,78.2%,38.1%,42.5%,97.8%,75.9%
Cc1ccc(N(CC2=NCCN2)c2cccc(O)c2)cc1,98.5%,89.7%,100%,102%,93.9%,101%,,104%
C/C(=N\N=C1/SCC(=O)N1c1ccccc1)c1ccco1,114%,127%,88.6%,109%,53.7%,92.7%,109%,103%
Cc1cc2c(cc1C)N(C(=O)CCl)CCN2C(=O)CCl,-34.5% (active),-28.3% (active),-26.9% (active),-78.2% (active),-47.6% (active),-34% (active),,-85.2% (active)
COc1ccc(Cn2cc3c(c2-c2cc(OC)c(OC)c(OC)c2)CCc2c(CO)noc2-3)cc1,64.3%,0.154% (active),-27.1% (active),21.4%,19.6%,7.89% (active),26.5%,16.5%
COc1ccc(C(=O)Cn2cnc3c(Nc4cc(C(=O)Nc5ccc(N6CCN(CCO)CC6)cc5)ccc4C)ncnc32)cc1,91.6%,94.9%,105%,105%,87.1%,97.3%,97.4%,99.4%
C=CC(=O)Nc1cccc(Nc2nc(Nc3ccc(OCCOC(F)F)cc3)ncc2F)c1,32.8%,24.5%,9.37% (active),19%,23.9%,36%,35.8%,37.4%
NC(=O)C1=C[C@H]2[C@H]3C=C[C@@]2(O)C(=O)O[C@@H]3O1,38.2%,64.2%,36.9%,40.3%,21.6%,18.4%,,84.9%
CN(C)CCCOc1c(Br)cc(/C=C/C(=O)N(C)CCc2cc(Br)c(OCCCN(C)C)c(Br)c2)cc1Br,92.8%,76.5%,19.8%,32%,32.5%,12.1%,73%,47.7%
CC(C)(c1ccc(OCC(O)CNCc2ccco2)cc1)c1ccc(OCC(O)CNCc2ccco2)cc1 (configuration not stated),72.4%,88.7%,89.5%,90.3%,85.4%,60.2%,46.6%,82.6%
CC1CCC(C(C)C)C(NN)C1 (configuration not stated),80.2%,105%,110%,104%,100%,106%,97.9%,105%
COc1cc2ncnc(Oc3ccc(NC(=O)Nc4ccc(CN5CCOCC5)c(C(F)(F)F)c4)c4ccccc34)c2cc1OC,10.3%,25.2%,6.39% (active),24.8%,8.45% (active),17.4%,75.9%,6.26% (active)
CC(C)[C@@H]1NC(=O)[C@]2(C)CSC(=N2)c2ccnc(c2)CNC(=O)C[C@@H](/C=C/CCS)OC1=O,-24.6% (active),42.7%,5.07% (active),4.68% (active),16.1%,-39.2% (active),,6.09% (active)
Clc1ccc2c(NCCNc3nc(Cl)nc4ccccc34)ccnc2c1,-63.6% (active),-65.6% (active),-89.4% (active),-77.1% (active),-63.8% (active),-96.7% (active),-64.1% (active),-76.5% (active)
C/C(=N/O)c1ccc(NC(=O)Cn2nc(-c3ccc(Cl)cc3)nc2N)cc1,87%,116%,109%,104%,84.9%,107%,103%,98.4%
O=C(NOC1OC(CO)C(O)C(O)C1O)Nc1ccccc1 (configuration not stated),78.7%,110%,102%,106%,87.9%,105%,,105%
C[C@H]1C=C(C[C@@H](O)CCCCCCCCCC[C@@H](O)[C@H]2CCC(=O)O2)C(=O)O1,92.6%,112%,113%,99.9%,118%,87.9%,97.7%,105%
C=C1C(=O)O[C@H]2[C@H]1CC/C(C(=O)Nc1ccc(OC)c(C(N)=O)c1O)=C\CC[C@@]1(C)O[C@@H]21,16.9%,30.4%,60.6%,23.8%,31.1%,23.8%,102%,85%
CCCCCC/C=N/Nc1ccc([N+](=O)[O-])cn1,88.4%,96.2%,101%,102%,90.7%,84.7%,,99.5%
COC(=O)c1ccc2c(c1)Oc1ccc(Cl)cc1-c1cc(C)nn1-2,71.7%,96%,97.5%,68.5%,79.4%,44%,,87.7%
COc1ccc(C2CC(c3cc(Cl)c(C)cc3OC)=NN2c2ccc(S(N)(=O)=O)cc2)cc1OC (configuration not stated),77%,83.2%,95.8%,93.6%,80.4%,56.7%,99.9%,91.8%
CCOC(=O)NNc1nncc2ccccc12,94.8%,113%,100%,104%,105%,106%,103%,101%
